What all share (test): NCI-60 one-dose screen, 48 h (100 = growth as untreated, 0 = no growth, -100 = all killed)
Details in all cases: 10 µM unless noted

Test [1] deals with SR leukemia.
For test [2], the system named is RPMI-8226 leukemia.
The subject of test [3] is OVCAR-8 ovarian.
In test [4] the test system is OVCAR-5 ovarian.
Test [5] deals with OVCAR-4 ovarian.
Test [6] deals with SK-OV-3 ovarian.
Test [7] relates to IGROV1 ovarian.
The subject of test [8] is OVCAR-3 ovarian.
Test [9] has as its system HS 578T breast.
Test [10] relates to NCI/ADR-RES ovarian.
Test [11] relates to T-47D breast.
Test [12] has as its system BT-549 breast.
Test [13] concerns MDA-MB-435 melanoma.
The test system of test [14] is SW-620 colon.
Test [15] concerns MCF7 breast.
The test system of test [16] is HCT-116 colon.
For test [17], the system named is HCC-2998 colon.
The test system of test [18] is KM12 colon.

Compounds without any hit were thinned out: in the full panel of roughly 83,000, 20% have a hit.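 Testing used 96-well plates and a 48-hour single-concentration exposure. Example: -40 means 40% of the starting cells died.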 Unmarked numbers belong to inactive results. Activity calls are given as the source filed them. The calls were made as follows: active = growth percent below 10; inactive = the rest.

On to `Cn1c2ccccc2c2c3[nH]c(=O)[nH]c(=O)c3c3c4ccccc4n(C)c3c21`, for which the growth in test [1] was 13.7%; in [2], 33.1%; in test [3], 31.3%; in test [4] it was 23.8%; in [5], -10.1% (active); in test [6], 48.6%. Moreover, the growth in test [7] is 22.5%; in test [8] it was 4.89% (active); in test [9], -7.29% (active); in test [10] it was 32.2%; in test [11], 42.5%; in [12] it was 39.7%. Further, the growth in test [13] is 36.5%; in test [14], 33.1%; in test [15] it was 32.9%; in test [16] it was 17.6%; in test [17], 73.9%; in test [18], 24.2%.

Turning to `CN1CCN(Cc2ccc(NC(=O)c3cncc(C#Cc4c(N)ncc5ccc(C#N)cc45)c3)cc2C(F)(F)F)CC1`, the growth in [1] is -13% (active); in test [2] it was -23% (active); in test [3], -40% (active); in test [4], -84.5% (active); in [5] it was -73.9% (active); in test [6], 127%. Also, the growth in test [7] was -53.6% (active); in [8] it was 90.9%; in [9], 50.8%; in test [10] it was -30.5% (active); in [11], 65%; in test [12], 92.3%. For the same compound, the growth is -93.8% (active) in test [13]; -69.2% (active) in test [14]; -69.7% (active) in [15]; -22% (active) in test [16]; 78.5% in [17]; -41.8% (active) in test [18].

Take `Cc1ccc2c(c1)C(=O)/C(=C/c1ccc(OCC(=O)c3ccccc3)cc1)O2`: the growth in [1] is 107%; in test [2], 216%; in [3], 106%; in test [4], 107%; in test [5] it was 83.9%; in test [6], 106%. For the same compound, the growth was 75.9% in test [7]; 106% in test [8]; 105% in test [9]; 88.1% in test [10]; 77.8% in [11]; 112% in [12]. Moreover, the growth in [13] is 106%; in [14], 108%; in [15], 88.7%; in test [16] it was 93.4%; in [17] it was 125%; in test [18], 101%.

Turning to `Oc1ccccc1N=Cc1c(O)ccc2ccccc12`, the growth in test [1] is 37.5%; in test [2], 26.5%; in test [3] it was 97.8%; in [4] it was 87.3%; in [5], 74.8%; in [6], 84.6%. The growth is 58.9% in test [7]; 64.2% in test [8]; 64.9% in test [9]; 56.8% in [10]; 63% in test [11]; 54.5% in test [12]. For the same compound, the growth was 79.1% in test [13]; 85.7% in test [14]; 70.4% in [15]; 70.6% in test [16]; 92.4% in [17]; 59.1% in test [18].

For the compound `Cc1cc(N/N=C/c2nc(-c3ccc(Cl)cc3)oc2C)c2cc(Br)ccc2n1`, the growth in [1] is 4.22% (active); in test [2], -15% (active); in test [3], 8.16% (active); in test [4], 96.1%; in test [5] it was -83% (active); in [6] it was 104%. For the same compound, the growth in test [7] was 63.3%; in test [8], -21.2% (active); in test [9], 78.6%; in test [10], 14.7%; in [11], 74.5%; in [12], 94%. The growth in [13] was -38.8% (active); in [14] it was -65.4% (active); in test [15], -77.8% (active); in test [16], 4.35% (active); in test [17], 89.9%; in [18], 55.3%.

Consider `O=c1c2c3c(sc2n2c(CCl)nnc2n1Cc1ccccc1)CCCC3`, for which the growth in test [1] is -33.9% (active); in [2], -38.8% (active); in [3], 7.48% (active); in [4], -58.9% (active); in test [5] it was -99.3% (active); in [6], 103%. The growth was -42.9% (active) in [7]; -98.4% (active) in test [8]; -36.1% (active) in test [9]; 19% in test [10]; -69.9% (active) in test [11]; -93.5% (active) in test [12]. In addition, the growth is -64.5% (active) in [13]; -82.9% (active) in test [14]; -79.9% (active) in test [15]; -56.2% (active) in test [16]; -69.3% (active) in test [17]; -69.6% (active) in test [18].

`COCCCN=C(N)c1ccc(NC(=O)c2ccc(C(=O)Nc3ccc(C(N)=NCCCOC)cc3)cc2)cc1`: the growth in test [1] was 72.3%; in test [2] it was 63.2%; in test [3] it was 106%; in [4], 110%; in [5] it was 105%; in test [6], 115%. Further, the growth in [7] is 120%; in test [8] it was 154%; in [9], 151%; in [10], 112%; in [11], 108%; in test [12], 78.6%. Further, the growth in [13] is 88.4%; in test [14] it was 106%; in [15] it was 109%; in [16] it was 79.7%; in test [17], 116%; in [18], 132%.

Regarding `CC(=O)C1=C(O)C=C2Oc3c(C(=O)/C=C/c4ccccc4)c(O)c(C)c(O)c3[C@]2(C)C1=O`, the growth in test [1] is 30.3%; in test [2], 34.9%; in [3], 14%; in test [4] it was 78.7%; in test [5] it was 55.4%; in [6], 40.9%. Further, the growth in test [7] is 37.1%; in test [8], 27.5%; in test [9] it was 50%; in [10], 16.9%; in [11] it was 47.1%; in [12], 49.6%. The growth in test [13] was 46.3%; in [14] it was 49.9%; in test [15], 44.1%; in [16], 30.9%; in [17], 32.6%; in test [18] it was 33.6%.

As for `O=[N+]([O-])c1cccc(-c2nc3sccn3c2-c2ccnc(NCCCNS(=O)(=O)c3ccc(F)cc3)n2)c1`, the growth in [1] was 9.01% (active); in test [2], -29.7% (active); in test [3], 3.44% (active); in test [4] it was 59.1%; in test [5], -5.32% (active); in [6], 37.1%. In addition, the growth in test [7] is 5.03% (active); in test [8] it was 4.12% (active); in test [9] it was 22.2%; in test [10] it was -15.5% (active); in [11], -12.1% (active); in test [12], -12.1% (active). Also, the growth is 1.66% (active) in test [13]; 18.3% in [14]; -8.37% (active) in test [15]; 4.43% (active) in test [16]; 58.3% in test [17]; 0.995% (active) in test [18].

The values above are taken from PubChem BioAssay (NCI).
